Experimental findings from PubChem BioAssay are described below.

Test [1] in a line: compounds binding Alexa647 anti-His antibody – biochemical, small-molecule microarray, 635 nm fluorescence, artefact control for SMM control protein annotation, primary screen (AID 1128).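 Also: score merges feature fluorescence with signal-to-noise for each printed compound spot.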 The following applies: higher = more signal.
The subject of test [2] is Human papillomavirus type 1a E7 protein (residues 1-88). The test is described as follows: HPV1a E7 small-molecule binders, primary screen, biochemical, small-molecule microarray, residues 1-88, 635 nm (AID 1129). The following applies: small-molecule microarray binding, fluorescence 635 nm; higher = more signal.
Test [3] concerns the target Focal adhesion kinase 1 (Homo sapiens) (UniProt Q05397). The test is described as follows: PTK2 protein binding on printed compound slides – biochemical, small-molecule microarray, 635/667 nm fluorescence, BSA, DTT, primary screen (AID 1130).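 Also: composite of spot emission at 667 nm and signal to noise over triplicate slides.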 The conditions noted are these: 635 nm fluorescence, higher = more signal.
For test [4], the system named is Fibrinogen (Alexa647-labelled). The test is described as follows: Alexa647-fibrinogen binding to printed small molecules – biochemical, small-molecule microarray, 635/667 nm fluorescence, artefact control for SMM control-protein annotation, profiling panel (AID 1131).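 Also: z-score merges 667 nm fluorescence with per-spot signal-to-noise over triplicate slides.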 The following applies: fibrinogen-A647 binding fluorescence, higher = more signal.
Test [5] has as its target Follistatin (Homo sapiens) (UniProt P19883). The test is described as follows: FST protein binding to printed compounds – biochemical, small-molecule microarray, 635/667 nm fluorescence, primary screen (AID 1132). The conditions noted are these: 635 nm fluorescence, higher = more signal.
Test [6] addresses Fibroblast growth factor 2 (Homo sapiens) (UniProt P09038). Put plainly: basic fibroblast growth factor binding to printed compounds – biochemical, small-molecule microarray, 635/667 nm fluorescence, primary screen (AID 1133). The following applies: FGF2, fluorescence 635/667, higher = more signal.
The nature of test [7]: JC-1 mitochondrial potential readout, lung cancer cells – cell-based, A549, JC-1 fluorescence, basal, 24 h, 100 nL, profiling panel (AID 1138).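 Also: A549 lung adenocarcinoma cells under basal conditions with no added stimulus; test concentration not given here.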 The conditions noted are these: higher = more signal.
The test system of a further test is Lefty1. Put plainly: Lefty1 protein binding to printed compounds – biochemical, small-molecule microarray, 635/667 nm fluorescence, primary screen (AID 1139). The conditions noted are these: fluorescence 635/667, higher = more signal.
Test [8] deals with wheat germ agglutinin (Triticum aestivum), Alexa647-labelled. The test is described as follows: Alexa647-WGA lectin binding to printed small molecules – biochemical, small-molecule microarray, 635/667 nm fluorescence, artefact control for SMM control-protein annotation, profiling panel (AID 1140).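 Also: score merges 667 nm feature emission with signal to noise over triplicate slides.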 The following applies: WGA-A647 binding, 635 nm fluorescence, higher = more signal.

Test [9] has as its target Luciferin 4-monooxygenase (Photinus pyralis) (UniProt P08659). The test is described as follows: inhibition of purified Photinus pyralis luciferase – biochemical, luminescence, purified enzyme, 2006 set, primary screen (AID 1141).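 Also: cell-free assay with purified firefly luciferase at 100 ng per well in PBS; test concentration not given here.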 The following applies: purified firefly luciferase, SteadyGlo luminescence, 30 min; higher = more signal, called active from +8 up or from −8 down.

Test [10] concerns Wnt5a (protein binding on small-molecule microarray). Put plainly: small molecules binding Wnt5a protein – biophysical, small-molecule microarray, 635/667 nm fluorescence, primary screen (AID 1142).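 Also: fluorescence read at 667 nm with signal to noise per printed feature.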 The conditions noted are these: 635 nm fluorescence, higher = more signal.
Test [11] in a line: ATP-based viability of Huh7 replicon cells – cell-based, CellTiter-Glo luminescence, basal, 48 h, cytotoxicity control for HCV replication inhibitor project, primary screen (AID 1143).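 Also: Huh7 hepatoma cells carrying a hepatitis C replication reporter with no stimulus; test concentration not given here.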 The following applies: higher = more signal, called active from +8 up or from −8 down. Background: Replicon systems follow genome replication, usually without infectious particles.
A short description of test [12]: Pseudomonas biofilm growth suppression – PAO1 strain, BacTiter-Glo luminescence, LB-PBS, primary screen (AID 1144). The conditions noted are these: P. aeruginosa PAO1 biofilm, 12 h, higher = more signal.
A short description of test [13]: basal CRE-LacZ reporter activity in PC12 – cell-based, unstimulated, primary screen (AID 1145). The following applies: no forskolin, luminescence, 4.5 h, higher = more signal, called active from +8 up or from −8 down.
Test [14] is described as follows: forskolin-driven CRE-LacZ activity in PC12 – cell-based, CRE-LacZ reporter, forskolin-stimulated, primary screen (AID 1146).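 Also: PC12 cells with 6xCRE LacZ reporter stimulated by forskolin 10 µM; beta-galactosidase reporter signal reflecting CREB driven transcription.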 The following applies: luminescence, 4.5 h, higher = more signal, called active from +8 up or from −8 down.
Test [15] has as its target Streptavidin (Streptomyces avidinii) (UniProt P22629). Put plainly: compounds binding control protein streptavidin – biophysical, small-molecule microarray, 635/667 nm fluorescence, artefact control for SMM compound annotation, primary screen (AID 1147).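 Also: signal reflects streptavidin binding to arrayed compounds as a control protein.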 The conditions noted are these: higher = more signal.
Test [16] can be described thus: probe aInhba binding on compound microarray – biochemical, small-molecule microarray, 635/667 nm fluorescence, primary screen (AID 1148).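 Also: score merges 667nm spot fluorescence with signal-to-noise for antibody binding to printed compounds.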 The following applies: higher = more signal.
Test [17] concerns the target Torsin-1A (Homo sapiens) (UniProt O14656). Put plainly: TOR1A wild-type binding on microarray – cell lysate, small-molecule microarray, lysate, 635/667 nm, primary screen (AID 1149). The conditions noted are these: COS7 hTOR1A-WT lysate, 635 nm fluorescence, higher = more signal.
Test [18] has the same target. The test is described as follows: torsin A mutant lysate binding on microarrays – cell lysate, small-molecule microarray, COS7 lysate, 635/667 nm fluorescence, primary screen (AID 1150).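 Also: score pools 667 nm emission and signal to noise measuring lysate protein binding.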 The following applies: COS7 hTOR1A mutant lysate, 635 nm fluorescence, higher = more signal.
Test [19] relates to Sonic hedgehog protein (Shh). Put plainly: Sonic hedgehog microarray binding compounds – biochemical, small-molecule microarray, 635/667 nm fluorescence, primary screen (AID 1151).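 Also: Shh protein binding to compounds spotted on small-molecule microarray slides; score combines spot fluorescence intensity with signal-to-noise across triplicate slides.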 The following applies: 635 nm fluorescence, higher = more signal.

Activity calls are given as the source filed them. Unless noted, no rule for the calls is given here.

Luciferin 4-monooxygenase (Photinus pyralis), sequence (P08659 whole entry, looked up): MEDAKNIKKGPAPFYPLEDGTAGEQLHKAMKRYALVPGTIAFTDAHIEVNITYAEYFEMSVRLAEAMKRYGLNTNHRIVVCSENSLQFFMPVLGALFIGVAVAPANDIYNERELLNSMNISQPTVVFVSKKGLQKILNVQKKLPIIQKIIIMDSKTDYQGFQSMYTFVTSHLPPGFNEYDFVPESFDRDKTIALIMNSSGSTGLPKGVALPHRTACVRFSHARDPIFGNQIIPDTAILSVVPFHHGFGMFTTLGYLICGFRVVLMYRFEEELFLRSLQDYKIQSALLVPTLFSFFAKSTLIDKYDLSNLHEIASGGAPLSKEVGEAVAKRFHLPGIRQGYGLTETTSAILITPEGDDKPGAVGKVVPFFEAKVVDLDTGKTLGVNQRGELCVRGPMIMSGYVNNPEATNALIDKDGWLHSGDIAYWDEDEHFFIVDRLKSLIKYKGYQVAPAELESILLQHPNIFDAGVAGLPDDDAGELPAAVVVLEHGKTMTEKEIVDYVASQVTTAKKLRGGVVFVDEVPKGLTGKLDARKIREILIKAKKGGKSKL
Fibroblast growth factor 2 (Homo sapiens), sequence (P09038 whole entry, looked up): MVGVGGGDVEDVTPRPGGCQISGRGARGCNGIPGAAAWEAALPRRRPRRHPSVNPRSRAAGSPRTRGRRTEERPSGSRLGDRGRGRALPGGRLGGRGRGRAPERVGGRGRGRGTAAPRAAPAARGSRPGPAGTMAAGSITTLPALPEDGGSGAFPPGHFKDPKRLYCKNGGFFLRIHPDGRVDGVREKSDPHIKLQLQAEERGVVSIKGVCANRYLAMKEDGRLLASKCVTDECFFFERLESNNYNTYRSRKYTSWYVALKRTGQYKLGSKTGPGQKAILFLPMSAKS
Streptavidin (Streptomyces avidinii), sequence (P22629 whole entry, looked up): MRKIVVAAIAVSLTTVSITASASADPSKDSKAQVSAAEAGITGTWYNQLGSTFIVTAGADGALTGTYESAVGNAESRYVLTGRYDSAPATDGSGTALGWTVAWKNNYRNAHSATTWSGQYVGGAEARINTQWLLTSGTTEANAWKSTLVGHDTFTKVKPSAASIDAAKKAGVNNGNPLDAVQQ
Torsin-1A (Homo sapiens), sequence (O14656 whole entry, looked up): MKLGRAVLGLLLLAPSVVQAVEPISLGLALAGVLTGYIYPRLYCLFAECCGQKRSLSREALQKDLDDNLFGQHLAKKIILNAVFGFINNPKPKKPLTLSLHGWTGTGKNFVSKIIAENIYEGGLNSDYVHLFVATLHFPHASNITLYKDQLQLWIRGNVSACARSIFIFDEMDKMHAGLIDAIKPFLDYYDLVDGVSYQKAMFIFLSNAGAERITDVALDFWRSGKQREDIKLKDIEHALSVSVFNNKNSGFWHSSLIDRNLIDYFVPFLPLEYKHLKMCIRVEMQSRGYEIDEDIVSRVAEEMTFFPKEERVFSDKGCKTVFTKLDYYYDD
Focal adhesion kinase 1 (Homo sapiens), sequence (Q05397 whole entry, looked up): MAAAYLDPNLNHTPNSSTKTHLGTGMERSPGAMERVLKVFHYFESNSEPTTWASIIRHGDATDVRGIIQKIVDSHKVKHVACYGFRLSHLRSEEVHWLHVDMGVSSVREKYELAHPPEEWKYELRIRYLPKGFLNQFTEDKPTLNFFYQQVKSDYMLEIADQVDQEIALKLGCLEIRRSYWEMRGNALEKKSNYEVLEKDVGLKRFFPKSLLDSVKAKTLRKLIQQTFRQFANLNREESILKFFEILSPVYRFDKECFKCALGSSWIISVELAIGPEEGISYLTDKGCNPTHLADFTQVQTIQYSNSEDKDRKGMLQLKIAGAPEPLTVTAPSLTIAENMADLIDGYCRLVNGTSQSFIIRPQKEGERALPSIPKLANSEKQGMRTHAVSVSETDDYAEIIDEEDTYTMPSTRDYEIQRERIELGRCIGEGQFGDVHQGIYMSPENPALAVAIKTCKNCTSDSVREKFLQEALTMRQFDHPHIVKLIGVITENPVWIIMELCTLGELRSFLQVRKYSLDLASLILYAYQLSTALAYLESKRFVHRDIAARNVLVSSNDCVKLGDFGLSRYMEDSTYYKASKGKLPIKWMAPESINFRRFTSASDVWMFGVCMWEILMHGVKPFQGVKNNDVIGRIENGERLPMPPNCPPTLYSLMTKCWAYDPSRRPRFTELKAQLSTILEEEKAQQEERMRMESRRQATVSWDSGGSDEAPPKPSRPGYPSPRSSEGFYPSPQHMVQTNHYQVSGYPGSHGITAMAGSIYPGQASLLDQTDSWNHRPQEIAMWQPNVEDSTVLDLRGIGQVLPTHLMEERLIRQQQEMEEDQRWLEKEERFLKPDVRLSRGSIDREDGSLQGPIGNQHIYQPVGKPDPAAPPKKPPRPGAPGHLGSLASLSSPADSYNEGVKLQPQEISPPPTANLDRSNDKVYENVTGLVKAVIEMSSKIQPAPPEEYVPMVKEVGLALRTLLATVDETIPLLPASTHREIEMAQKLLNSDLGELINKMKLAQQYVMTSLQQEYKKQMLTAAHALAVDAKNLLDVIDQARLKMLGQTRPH
Follistatin (Homo sapiens), sequence (P19883 whole entry, looked up): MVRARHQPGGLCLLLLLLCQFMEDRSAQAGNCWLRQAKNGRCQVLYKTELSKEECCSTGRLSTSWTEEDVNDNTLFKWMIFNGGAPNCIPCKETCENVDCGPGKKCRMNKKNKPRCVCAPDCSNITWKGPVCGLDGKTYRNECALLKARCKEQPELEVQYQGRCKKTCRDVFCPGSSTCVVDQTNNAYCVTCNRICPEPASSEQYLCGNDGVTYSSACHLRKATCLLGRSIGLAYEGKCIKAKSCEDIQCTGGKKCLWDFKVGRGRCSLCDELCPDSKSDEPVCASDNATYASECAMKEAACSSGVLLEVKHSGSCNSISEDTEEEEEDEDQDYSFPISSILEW

In the case of `COc1ccc(O[C@H]2C=C[C@@H](c3ccccc3)O[C@@H]2COC(=O)CCC(C)=NO[C@@H](C)c2cc(-c3c(C)cc(C)cc3C)no2)cc1`, the composite z-score in test [1] is -0.566; in test [2], -0.23; in test [3], -0.174; in test [4] it was -0.223; in [5], -1.32; in test [6] it was -0.848. Moreover, the composite z-score is -0.773 in the test on Lefty1; -0.204 in test [8]; -0.61 in test [10]; -0.987 in [15]; -0.295 in test [16]; -1.29 in the test with Torsin-1A (Homo sapiens) [17]. Further, the composite z-score is -1.04 with Torsin-1A (Homo sapiens) [18] and 0.224 in [19]. In addition, the z-score in [7] is 0.67; in test [9], 1.21 (inactive); in test [11], -0.961 (inactive); in [12], -0.587 (inactive); in test [13], -0.315 (inactive); in test [14], 0.65 (inactive).
Take `COc1ccc(O[C@@H]2[C@H](O)CO[C@H]2C=CC#Cc2ccccc2)cc1`: the composite z-score in test [1] is 1.1; in [2] it was -0.253; in test [3], -0.267; in [4], 0.73; in test [5], 0.356; in test [6], 0.341. Further, the composite z-score in the test on Lefty1 is 0.407; in [8] it was 0.535; in test [10], -0.02; in test [15], -0.31; in [16] it was -0.0762; in the test with Torsin-1A (Homo sapiens) [17], 0.23. For the same compound, the composite z-score with Torsin-1A (Homo sapiens) [18] came out at 0.286; in test [19] it was 0.332. In addition, the z-score is -0.0963 in test [7]; -0.391 (inactive) in test [9]; 0.163 (inactive) in test [11]; 0.995 (inactive) in test [12]; 0.201 (inactive) in test [13]; 0.415 (inactive) in [14].
In the case of `Cn1cccc1C(O)C1C=CC2C(=O)NC(=O)C2N1Nc1ccccn1` (stereo not given), the composite z-score in test [1] is 0.195; in [2] it was -0.789; in test [3], -0.35; in test [4], -0.0084; in test [5], 0.776; in test [6] it was 0.126. For the same compound, the composite z-score with Lefty1 is 0.097; in test [8], 1.03; in test [10] it was 0.0956; in test [15] it was 0.126; in [16], -0.231; with Torsin-1A (Homo sapiens) [17], 0.3. Further, the composite z-score with Torsin-1A (Homo sapiens) [18] was determined as 0.197; in [19], 0.64. The z-score in test [7] was -1.96; in [9] it was -1.41 (inactive); in test [11], -3.04 (inactive); in test [12], 0.465 (inactive); in [13], -0.326 (inactive); in [14], 0.583 (inactive).
Consider `Cc1ccc(C2CC=C(C(=O)O)CN2S(=O)(=O)c2ccc(C)cc2)cc1` (stereo not given), for which the composite z-score in test [1] stood at 1.26; in [2], 1.17; in [3], 0.286; in test [4] it was 0.566; in test [5] it was 0.158; in test [6], 0.0208. In addition, the composite z-score in the test with Lefty1 is 0.0504; in [8], 0.718; in test [10] it was 0.212; in [15], 0.169; in [16], -0.024; in the test with Torsin-1A (Homo sapiens) [17], 0.427. The composite z-score was 0.426 in the test with Torsin-1A (Homo sapiens) [18] and -0.065 in [19]. Besides, the z-score in test [7] was -1.23; in test [9], 1.64 (inactive); in [11], 0.0273 (inactive); in test [12], -0.119 (inactive); in test [13], -0.378 (inactive); in test [14] it was 0.707 (inactive).
Take `Cc1cc2c(nc1C)CCCN2CC(O)CN1CCN(C)CC1` (stereo not given): the composite z-score in test [1] is 1.51; in test [2], 0.1; in test [3], 0.648; in test [4], -0.702; in [5], 0.936; in [6], 0.688. The composite z-score in the test with Lefty1 was 0.409; in test [8], 1.02; in test [10], -0.168; in [15], 0.549; in test [16] it was 0.198; in the test with Torsin-1A (Homo sapiens) [17], 0.679. Moreover, the composite z-score in the test with Torsin-1A (Homo sapiens) [18] worked out at 0.528; in [19] it was 0.672. Besides, the z-score in test [7] is 0.63; in [9], 0.246 (inactive); in [11] it was -1.28 (inactive); in test [12], 0.816 (inactive); in test [13], -0.613 (inactive); in [14] it was -0.91 (inactive).
